Results reported in ChEMBL document CHEMBL4513216, “Probing the Open Global Health Chemical Diversity Library for Multistage-Active Starting Points for Next-Generation Antimalarials” (ACS Infect Dis, 2020).
The whole screen tested about 69,000 compounds, of which about 8,600 (12%) showed an effect of 50% or more. For the sample, strong results were picked, then their nearest neighbours and some compounds at random.

tested on: Plasmodium berghei; experiment: Screen against P. berghei liver stage (PbLuc), transformed with Luciferase, at 10uM; assay type: functional, HepG2; conditions: tested at 10 uM

Row | SMILES | INHIBITION [%]
1 | CS(=O)(=O)N[C@@H]1COC[C@@H]2CN(Cc3ccco3)C[C@@H]21 | 18.4
2 | CC(C)CNC(=O)c1c(-n2cnnn2)sc2c1CCCC2 | 68.1
3 | CCn1cc(CNC(=O)C2CCCC2)cn1 | 38.3
4 | Cc1nn(C(C)C)c(C)c1NC(=O)c1ccncc1 | 26.8
5 | Cc1noc(C)c1CN1CCc2ncnc(-c3cccnc3)c2CC1 | 25.8
6 | Cn1cccc1C(O)CNS(=O)(=O)c1ccccc1F (configuration not stated) | 51
7 | Cc1cc(C)n(CC(C)NCc2cnc3c(C)cccn23)n1 (configuration not stated) | 60.4
8 | CC(C)(C)Nc1nc(-c2cccnc2)c(-c2ccnc(NCCO)n2)s1 | 59
9 | NC(=O)Cn1cc(NC(=O)N2CCC(c3ccccc3)CC2)cn1 | 31.65
10 | CCS(=O)(=O)NCc1nc(C)cc(N2CCCCC2)n1 | 75.2
11 | Cc1cccc(C(C)C)c1NC(=O)CN(C)C(C)c1nccs1 (configuration not stated) | 73.6
12 | COCCCn1ccnc1-c1cnc(OC)nc1 | 10.1
13 | CNc1nccc(C2CCCCN2Cc2cnn3cccnc23)n1 (configuration not stated) | -7.66
14 | O=C(Cc1ccc2c(c1)OCC2)Nc1nn[nH]n1 | 23.1
15 | c1ccc(CNc2nc(N3CCOCC3)nc3nccnc23)cc1 | 30.7
16 | Cc1nc(C)n(CC2CCCN(CC(=O)Nc3nncs3)C2)n1 (configuration not stated) | 12.4
17 | CN1CCN(c2ccc(F)cc2NC(=O)NCC[S+](C)[O-])CC1 (configuration not stated) | -33
18 | CSc1ncccc1C(=O)N1CCCC1c1ccc(C(=O)N(C)C)s1 (configuration not stated) | 65.2
19 | Cc1nn(C)c2cnn(CC(=O)NCc3ccc4c(c3)OCO4)c12 | 36.6
20 | Cc1cccc(C)c1OCCCN1CCC(n2cncn2)CC1 | -49.5
21 | Cc1csc(CCCNC(C)CC(=O)Nc2ccc(F)cc2)n1 (configuration not stated) | 40
22 | C[C@H]1C(=O)NC[C@H]2CN(Cc3cccc(F)c3)C[C@H]21 | 23.5

Row | SMILES | INHIBITION [%]
23 | O=C1CCCN1Cc1nnc2n1CCCN(Cc1ccco1)C2 | -9.23
24 | CCc1ccc(S(=O)(=O)N2CCN(CCn3ccnc3)CC2)cc1 | 51.2
25 | Cc1ccc(-c2nc(CN3CCCC(C(=O)N(C)C)C3)cs2)o1 (configuration not stated) | 35.9
26 | CS(=O)(=O)c1ccc(CN2CCCCC2c2cccc(F)c2)cc1 (configuration not stated) | 34
27 | Cn1cnc2c(N3CCCC3)nc(C3CCNCC3)cc21 | 32.7
28 | CN(C)CCOc1ccc(N(C)S(=O)(=O)c2cnn(C)c2)cc1 | 32.3
29 | NC(=O)CNC(c1ccccc1)c1ccccc1 | 6.67
30 | O=C(NCC(CO)Cc1ccc(Cl)cc1)c1ccncc1Cl (configuration not stated) | 5.21
31 | Cc1cc(N2CCC(O)(CN(C)C)C2)c2cc3c(cc2n1)OCO3 (configuration not stated) | -7.02
32 | c1ccc(OC2CCCC2)c(CNC2CCc3ncnn3C2)c1 (configuration not stated) | 62.8
33 | CN1CC(=O)N(c2ccsc2)CC12CCN(C(=O)c1cccn1C)C2 (configuration not stated) | 19.4
34 | CCN(C)c1ncnc2c1CCN(C(=O)c1cnccn1)CC2 | -66
35 | CCOc1nc2cnccc2n(CC(=O)Nc2ccccc2OC)c1=O | -1.45
36 | CC(=O)N1CCCC1c1nnc2n1CCCCC2 (configuration not stated) | -2.37
37 | CC(C)(C)SCC(=O)NC(C)(C(N)=O)c1cccc(Cl)c1 (configuration not stated) | -19.5
38 | COCc1ccc(C(=O)N2CCC(Oc3ccccc3OC)CC2)s1 | -3.83
39 | Cc1nc(COCc2cnc3n2CCN(CC2CCC2)C3C)cs1 (configuration not stated) | 50.2
40 | O=c1[nH][nH]c2cn(-c3ccccc3)c(=O)n12 | 63.7
41 | N#Cc1ncn(CCS(=O)(=O)c2ccc(Cl)cc2)n1 | 54.3
42 | CNc1cc(N2CCCC2CNCc2cnc(C)cn2)ncn1 (configuration not stated) | 7.7
43 | Cc1ccc(S(=O)(=O)N(C)Cc2cnccn2)cc1N(C)C | 26
44 | CNC(=O)CCS(=O)(=O)Cc1nnnn1-c1ccccc1 | 31.2

Row | SMILES | INHIBITION [%]
45 | CCCOc1ccccc1NCC(=O)Nc1ccc(CC)cc1 | 15
46 | N#CCSCCCN1CCC(C(=O)N2CCCCCC2)CC1 | 51.8
47 | CO[C@@H]1CCN(C(=O)Cc2cccc(F)c2)[C@H]1Cc1cccnc1 | 19.6
48 | CN(C)C[C@]12COC[C@H]1CN(Cc1ccc3ccccc3n1)C2 | 4.02
49 | Cn1cccc1C(=O)N1CCC2(CCCN2S(C)(=O)=O)CC1 | 28.2
50 | CCn1cc(CN2CCCCC2CCn2ccnc2C)cc1C#N (configuration not stated) | 29.2
51 | CN1CCCn2c(nc(CNC(=O)c3ccsc3)cc2=O)C1 | 35.8
52 | CCc1cccc2c(CC(=O)N(C)CCN(C)C)c(C)[nH]c12 | 47.9
53 | NC1CCC(NC(=O)c2ccc3nc(-c4ccc(F)cc4)cn3c2)CC1 (configuration not stated) | 24.7
54 | C[C@@H]1CN(C2(C(=O)N3CCOCC3)Cc3ccccc3C2)C[C@H](C)O1 | 21
55 | CC(C)CN1CCN(C(=O)NCc2cccnc2-n2cccn2)CC1 | 11
56 | Cc1cc(NC(=O)C(c2cccc(F)c2)N2CCOCC2)sn1 (configuration not stated) | -22.8
57 | CC(C)Cc1cc(C(=O)N2CCC(Cc3cnn(C)c3)C2)cc(O)n1 (configuration not stated) | 26.6
58 | CCN(Cc1c(F)cccc1F)Cn1nc(C)c2c(C)onc2c1=O | 12.7
59 | OC1(CN2CCC(Oc3cccc(C(F)(F)F)c3)CC2)CCNC1 (configuration not stated) | 87.7
60 | OCC1CCCN1c1cc(NCCc2ccccn2)ncn1 (configuration not stated) | 64.1
61 | CC1(C)CN(C(=O)c2ncc(F)cc2F)CCC1(O)CN1CCOCC1 (configuration not stated) | 76.3
62 | Cn1cc(CC2CCN(C(=O)NCc3cccc(C#N)c3)C2)cn1 (configuration not stated) | 8.55
63 | Cc1nc(-c2nnc[nH]2)sc1C(=O)N1CCCC1CC(C)(C)C (configuration not stated) | -10.2
64 | O=C(Cc1ccsc1)N1Cc2nc(CN3CCCCC3)oc2C1 | 31.5
65 | CN1CCN(Cc2cnc3n2CCN(Cc2cccnc2)CC3)CC1 | -1.36
66 | Cc1ccccc1CCCN(C)S(C)(=O)=O | 24.2

Row | SMILES | INHIBITION [%]
67 | O=C(CCCc1ccccn1)Nc1cccc(N2CCCNC2=O)c1 | 11.2
68 | O=C(c1ccoc1)N1CCn2cnc(COCC3CC3)c2C1 | 56.7
69 | CNC(=O)[C@@H]1C[C@@H](N)CN1C1CCN(Cc2ccccn2)CC1 | 27.6
70 | Cc1ccc(NC2CCN(C(=O)CCc3ccccc3)CC2)nn1 | -26.6
71 | COc1cccc(-c2cnc3n2CCC32CCN(S(C)(=O)=O)CC2)c1 | 39.3
72 | CC(C)N1CCCC(C(=O)N(C)CCCc2cnn(C)c2)C1 (configuration not stated) | 51
73 | NC(=O)c1cc2c(nc1Oc1cccc(CN3CCCC3)c1F)CCC2 | 62.1
74 | COCCC(=O)N1CCCCC1c1ccc(F)cc1 (configuration not stated) | 48
75 | Cc1cc(C(=O)N2CCC(O)(Cn3ccc4ccncc43)CC2)on1 | 12.8
76 | Cn1c(CNCC2CCCN2c2cccnn2)nc2ccccc21 (configuration not stated) | -0.113
77 | COc1cccc(C=CCCN2CCN(S(C)(=O)=O)CC2)c1 | -104
78 | Cn1cnnc1CCNC(=O)c1cnn(Cc2ccccc2)c1 | 10.7
79 | CC(Nc1ncnc2c1CCNCC2)c1nc2c(s1)CCCC2 (configuration not stated) | 1.98
80 | COCCc1noc(CN2CCCC2c2noc(C)n2)n1 (configuration not stated) | -5.32
81 | C[C@]1(O)CCN(Cc2cccnc2)C[C@@H]1Oc1cccc(F)c1 | 44.1
82 | CS(=O)(=O)NC(c1ccccc1)c1ccc2c(c1)CCCO2 (configuration not stated) | -9.98
83 | CSCC(CCO)NC(=O)Nc1ccc(C)cc1C (configuration not stated) | -7.53
84 | COc1ccc(OC)c(CNC(=O)N2CCC(n3cncn3)CC2)c1 | 21
85 | Brc1ccc(-c2nnc(CN(Cc3cccs3)CC3CCCO3)o2)s1 (configuration not stated) | 90.2
86 | Cc1cc(C)n(C2CCCN(C(=O)c3ccc4c(c3)COC4)C2)n1 (configuration not stated) | 15.815
87 | O=C(Cc1ccccc1F)NCC1CCN(CCc2ccccc2)C1 (configuration not stated) | 26.7
88 | O=C(CCc1cc2n(n1)CCN(CCCn1cccc1)C2)N1CCCC1 | -1.54

Row | SMILES | INHIBITION [%]
89 | COC(=O)c1cccc(C(=O)N(C)Cc2cccc(O)c2)c1 | 7.44
90 | Cc1cccc(SC2CCN(C(=O)CCCn3cnnn3)CC2)c1 | 43.8
91 | CCc1nc(C2CCCN2CC(=O)Nc2nnc(C)s2)no1 (configuration not stated) | -11.9
92 | CS(=O)(=O)NC(=O)c1nnn(-c2ccccc2)c1C1CC1 | 8.64
93 | Cc1nc(C)n(C2CCCN(C(=O)c3csc(C(C)C)n3)C2)n1 (configuration not stated) | 40.3
94 | N#Cc1cc(NC(=O)c2ccccn2)ccc1N1CCC(O)CC1 | -5.25
95 | O=C1CCN(CCCS(=O)(=O)c2ccc(Cl)cc2)CCN1 | 20.6
96 | CN(Cc1ccco1)Cc1cncc2c1CCN(S(C)(=O)=O)C2 | 40.1
97 | O=C(c1cocn1)N1CCC2(CC1)CC(Oc1ccccn1)CO2 (configuration not stated) | -0.804
98 | Cc1cc(-c2cccc(C(=O)O)c2)nc(C2CCN(C(C)C)CC2)n1 | 56
99 | CS(=O)(=O)c1ccc(NC(=O)NCc2ccc3c(c2)CCC3)cn1 | 24
100 | c1ccc(CN2Cc3[nH]nc(COCC4CC4)c3C2)nc1 | 30.5
101 | Cc1[nH]c2ccc(CNc3cc(C#N)ccn3)cc2c1C | 16.9
102 | CC(CCc1ccccc1F)C(=O)NS(C)(=O)=O (configuration not stated) | 12.9
103 | CCNC(=O)N1CCC(OC)c2ccccc2N(CC(=O)NC)C(=O)C1 (configuration not stated) | 35.1
104 | CN(Cc1cnccn1)C(=O)c1ccnc(OC2CCC2)c1 | 36.3
105 | CC(=O)N1CCC2(CC1)CN(C(C)C)c1ccc(F)cc12 | 12.2
106 | O=S1(=O)COCCN1Cc1ccc(F)cc1Cl | 33.9
107 | CCc1nc(CN2CCCC(NCc3nnc(C4CC4)n3C)C2)no1 (configuration not stated) | 1.75
